# From the supplement of paper PMC6555819
# Assays:
# Assay in all cases: PBM binding z-score (relative to random genomic background probes); higher = stronger binding; sequences stand for … in GC…GCGATTGACAGCGTAGAATGAAGG
# [1] = test system: FXR:RXRa (NR concentration 270 nM, RXRa partner concentration 90 nM)
# Procedure, shortened: (§1)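 Each nuclear receptor dimer, without ligand, was incubated for 1 h on custom Agilent 4×180K protein-binding microarrays. Binding was detected with antibodies against each partner (one per run), and scanned fluorescence was regression-normalized. The binding z-scores are referenced to random human genomic background probes.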
# [2] = test system: LXRa:RXRa (NR concentration 270 nM, RXRa partner concentration 90 nM)
# Procedure, shortened: as §1
# [3] = test system: LXRa homodimer (NR concentration 270 nM)
# Procedure, shortened: as §1
# [4] = test system: LXRb:RXRa (NR concentration 270 nM, RXRa partner concentration 90 nM)
# Procedure, shortened: as §1
# [5] = test system: LXRb homodimer (NR concentration 270 nM)
# Procedure, shortened: as §1
# [6] = test system: PPARg:RXRa (NR concentration 180 nM, RXRa partner concentration 90 nM)
# Procedure, shortened: as §1
# [7] = test system: PPARg:RXRa 270nM:90nM, anti-RXR (NR concentration 270 nM, RXRa partner concentration 90 nM)
# Procedure, shortened: as §1
# [8] = test system: PPARg:RXRa 30nM:10nM, anti-RXR (NR concentration 30 nM, RXRa partner concentration 10 nM)
# Procedure, shortened: as §1
# [9] = test system: PPARg:RXRa 90nM:30nM, anti-RXR (NR concentration 90 nM, RXRa partner concentration 30 nM)
# Procedure, shortened: as §1
# [10] = test system: PPARg:RXRa DBDmut IVT, anti-RXR (DBD mutation: RXRa K156A/R161A, NR concentration 270 nM, RXRa partner concentration 90 nM)
# Procedure, shortened: as §1
# [11] = test system: PPARg:RXRa IVT, anti-PPARg (NR concentration 270 nM, RXRa partner concentration 90 nM)
# Procedure, shortened: as §1
# [12] = test system: PPARg DBDmut:RXRa IVT, anti-PPARg (DBD mutation: PPARg1 K132A/R137A, NR concentration 270 nM, RXRa partner concentration 90 nM)
# Procedure, shortened: as §1
# [13] = test system: PPARg DBDmut IVT, anti-PPARg (DBD mutation: PPARg1 K132A/R137A, NR concentration 270 nM)
# Procedure, shortened: as §1
# [14] = test system: PPARg homodimer (NR concentration 180 nM)
# Procedure, shortened: as §1
# [15] = test system: PXR:RXRa (NR concentration 270 nM, RXRa partner concentration 90 nM)
# Procedure, shortened: as §1
# [16] = test system: PXR homodimer (NR concentration 270 nM)
# Procedure, shortened: as §1
# [17] = test system: RARa:RXR (NR concentration 270 nM, RXRa partner concentration 90 nM)
# Procedure, shortened: as §1
# [18] = test system: RARa homodimer (NR concentration 270 nM)
# Procedure, shortened: as §1
# [19] = test system: PPARa:RXRa (NR concentration 270 nM, RXRa partner concentration 90 nM)
# Procedure, shortened: as §1
# [20] = test system: RARb:RXRa (NR concentration 270 nM, RXRa partner concentration 90 nM)
# Procedure, shortened: as §1
Sequence,PBM binding z-score [1],PBM binding z-score [2],PBM binding z-score [3],PBM binding z-score [4],PBM binding z-score [5],PBM binding z-score [6],PBM binding z-score [7],PBM binding z-score [8],PBM binding z-score [9],PBM binding z-score [10],PBM binding z-score [11],PBM binding z-score [12],PBM binding z-score [13],PBM binding z-score [14],PBM binding z-score [15],PBM binding z-score [16],PBM binding z-score [17],PBM binding z-score [18],PBM binding z-score [19],PBM binding z-score [20]
CGTCCAAGGTCAAAGGTCAGGGAAGAGATGACGG,8.68,6.78,3.32,6.96,1.53,11,9.03,8.32,9.6,3.65,6.24,1.42,0.451,3.19,7,1.61,8.27,2.57,–,–
CAAAATAGGTCAAGGTCAAAGTCGGTTTGTGCCA,7.38,5.98,4.65,5.22,2.2,8.81,7.46,5.59,7.54,7.7,8.26,1.72,1.63,4.28,5.51,2.04,5.42,1.28,–,–
CCTGCTAGGACAATGGTCAGCTAAAGCAGCTCGC,-0.67,-0.803,-0.499,-0.869,-1.1,–,1.2,-0.505,0.711,0.194,-0.56,-1.25,-2.24,-1.14,-0.961,-0.715,-0.928,-0.846,-0.776,0.219
CCTACTGGGCCAACAAGGTCATTGATGCCGATAA,2.09,2.49,1.44,2.45,-0.582,3.23,3.3,0.856,2.31,3.7,4.68,-0.0965,-0.198,2.24,3.92,3.62,3.64,0.0671,–,2.8
TAGCCTAGGTCATGCGGGCCAGTATAGTGTCGGC,3.95,3.16,0.141,1.55,-0.409,1.98,2.32,-0.028,1.01,1.77,2.76,-0.107,-0.0866,0.667,1.37,-0.724,2.44,-0.846,–,3.66
ATCGAAGGGTCGAAGGTGAGTATACCCACCCGAA,1.3,1.26,-0.26,1.21,-0.316,2.73,3.11,1.08,2.47,-0.959,1.2,0.357,-0.0817,0.676,1.64,-0.184,2.48,-0.374,–,2.15
TAGCCTAGGTTATGCGGGCCAGTATAGTGTCGGC,-0.487,-0.497,-0.618,-0.71,-1.29,0.00764,-0.446,-0.658,-0.569,0.00744,0.945,-0.658,-0.513,-0.501,-0.511,-0.854,-0.208,-1.25,–,0.558
CAAACTAGGTCACCGTAAGGTCAAAGTCCGCATG,6.58,6.1,5.47,5.55,1.46,9.41,7.89,5.84,7.64,8.08,9.03,2.73,1.86,6.09,6.21,2.62,7.31,1.95,–,5.57
TCTAGTTGGTCAAAGGCCACACACTCGAAATGCG,0.691,0.811,0.139,0.867,-0.181,6.54,7.01,6.34,7.68,2.18,3.17,0.393,0.329,1.01,0.772,0.0843,1.28,0.063,–,1.95
CCTAGCAGACCAATCTGGGTCACTCAAGGCTTGA,0.219,0.374,-0.629,0.514,-1.09,1.8,2.09,0.195,1.21,4.01,4.87,0.573,-0.876,0.484,0.638,-0.509,1.57,-0.18,–,0.96
CCTGCTAGGTCATGGTCAGGTAATCTACAGTATG,3.64,2.62,0.355,1.7,-0.354,2.37,2.82,0.671,1.75,4.45,3.79,0.801,0.0323,1.72,1.78,-0.0214,2.55,0.209,–,4.04
CCTGCTAGGTCAATGGTCAGCTAAAGCAGCTCGC,3.01,2.21,-0.22,1.4,-0.359,4.36,5.49,3.2,5.15,4.63,4.19,-1.03,-1.12,0.944,0.92,-0.545,1.82,-0.551,–,3.73
TCTGCTAGGTCAACGATGGTCAGCGAATCTGCTA,3.19,2.8,-0.293,1.24,-0.382,2.51,3.03,1.79,2.4,4.02,4.01,0.33,-0.3,0.458,1.44,-0.999,2.26,-0.808,–,4.11
AGACAAAGTTCAGGACGAGGTAACGTAAAGCACG,4.35,3.92,0.814,1.95,-0.0251,2.53,2.93,1,1.97,-0.362,0.619,0.472,0.977,1.38,3.02,0.806,3.06,0.776,–,4.18
TCAGATAGGTAAAGGTGAAAGTCGAACGATATGA,0.962,1.49,-0.219,1.3,-0.401,2.56,3.99,4.4,4.3,2.81,2.22,0.559,0.38,1.31,0.975,0.0879,1.75,0.371,–,2.16
TATACAGGGTCTAAGGCCAGAGTACGAATGTCGA,0.41,0.239,0.14,0.157,0.936,1.09,1.86,0.951,1.51,-0.0368,0.912,0.973,0.725,0.023,-0.0788,0.0324,-0.102,0.373,–,0.935
CGTCCAACGTCAGCAGGTCAGTGAAAGCGACGTG,-0.27,-0.136,-0.366,-0.0519,-0.788,-0.188,-0.476,-0.755,-0.842,0.148,0.161,-0.345,-1.13,-0.114,0.174,-0.448,0.556,-0.438,–,1.82
CCGACTTGGGCAAAGGTTACCATACTCAGTACGA,0.847,1.32,0.214,1.68,-0.6,6.45,6.29,5.67,7.54,0.755,2.56,-0.26,-0.659,0.915,1.45,0.0117,2.35,-0.0307,–,1.92
AAATGTAGGTTAAGGGTCATTCAGGTTGGTTCGC,5.31,4.71,3.07,4.53,1.39,11.7,9.63,10.5,10.8,8.02,8.07,2.18,2.05,3.58,5.32,2.61,5.42,2.02,–,3.7
CCTAGTTGGTCAGGTGGTCACACACCGGATATGA,0.558,0.139,0.26,0.406,-0.0912,0.84,1.18,0.231,0.655,0.0405,0.926,-0.00343,-0.318,1.26,0.174,0.369,0.505,1.18,–,1.25
CAAACTAGGTCACGAAAGGTCAAAGTGGAATGAC,7.59,8.25,7.92,7.19,2.79,10.6,8.11,7.1,8.54,8.3,9.14,4.86,3.3,6.09,7.22,2.33,7.85,4.81,–,5.72
TCTAGTTGGTCAAAGGTCTCACACTCGAAATGCG,1.27,1.49,0.269,1.57,0.449,7.81,7.33,6.65,8.53,3.11,3.77,1.08,1.78,2.48,1.34,0.942,1.89,1.17,–,1.88
CCTTACGGGTCAGTGACAGGTTATAGCATTTGGA,4.29,3.37,0.351,2.96,-0.126,1.94,2.4,0.815,1.86,1.83,1.86,0.385,0.16,1.97,2.36,0.241,3.19,0.476,–,3.5
CCTAGCCGGCCAATCTGGGTCACTCAAGGCTTGA,0.614,0.785,0.0438,1.02,-0.78,1.68,2.15,-0.425,1.27,3.39,4.68,-0.873,-0.666,0.858,1.03,-0.396,2.24,-0.278,–,1.4
TAGCCTAGGTCATTCAGGGGCCAGTATGGAAAGC,4.71,3.88,0.839,2.81,1.22,2.1,2.25,0.204,1.74,1.58,2.93,0.514,-0.26,2.13,2.46,-0.398,3.77,0.0659,–,4.11
AGATTGAGGTTACCAAAGATCAGGGAAACGCTTG,2.33,6.22,0.108,3.17,-0.201,2.04,2.22,0.623,1.49,3.1,2.54,0.865,-0.0178,0.218,1.5,-0.393,2,0.127,–,2.24
CAAACTAGGTCACCGGAAGGTCATAGTCCGCATG,6.02,5.59,4.48,4.88,0.927,9.71,7.81,6.11,7.67,8.59,9.21,4.3,3.06,4.74,5.48,1.67,6.36,1.54,–,5.66
CCTGCTAGTTCATGGTCAGCTAATCTACAGTATG,-0.0312,0.212,-0.184,0.106,-0.269,-0.348,-0.236,-0.124,-0.29,0.644,-0.0239,-0.434,-0.632,-0.0541,0.563,0.0644,0.225,-0.814,–,1.55
ACTTACGGGTCAACGGGGTTATAGCACGCGTATA,6.95,4.81,0.682,5,0.93,6.4,5.83,2.51,4.14,3.04,4.81,1.21,1.3,2.83,5.57,2.28,5.87,0.668,–,4.47
AGAATGAGGTTAACAAAGATCAGGGAAACGCTTG,2.66,5.37,0.105,2.63,-0.171,2.62,2.59,1.09,1.88,3.76,3.12,0.964,0.512,0.76,1.72,0.159,2.07,1.01,–,2.01
